The source of these data is PubChem BioAssay AID1362 (SRMLSC, 2008).

The campaign covered roughly 190,000 compounds. About 4,000 (2.1%) were called active. This is one part of a sample in which actives are shown more often than they occur. No stated cut-off is given here; in the data, active means inhibition above about 58%; inactive means the rest, inconclusive results apart; tested in S. cerevisiae.

This assay in a line: growth inhibition of WT strain, primary screen, mitochondrial fusion inhibitor project, WT and mutant strains, chemical genetic (AID 1362). As to conditions: mitochondrial fusion phenotypic screen, at 10 µM.
[1] abbreviates: WT strain, growth inhibition, stronger effect = higher value.

On to `CC1=NNC(=O)C1CCC(=O)N/N=C\c1ccc(Cl)c(Cl)c1` (stereo not given), for which the inhibition was -6.04% (inactive) under setting [1] and 2.78% (mutant strain inhibition).
In the case of `Cc1coc(C)c1C(=O)CC1(O)C(=O)N(C)c2ccc(Cl)cc21` (stereo not given), the inhibition reads like this: under setting [1], 5.13% (inactive); (mutant strain inhibition) 0.33%.
In the case of `COc1ccc(CNc2c(CO)cnc3c2cnn3C)cc1`, the inhibition runs as follows: under setting [1], 4.76% (inactive); (mutant strain inhibition) 3.68%.
`Cc1ccc(S(=O)(=O)CCC(=O)OCc2ccccc2)cc1`: the inhibition by setting is: under setting [1], 0.5% (inactive); (mutant strain inhibition) 13.9%.
With `COc1ccc(CC2(CO)CCN(Cc3cnn(C)c3)CC2)cc1`, the inhibition runs as follows: under setting [1], 12.1% (inactive); (mutant strain inhibition) -0.62%.
For `O=C(CCCN1C(=O)/C(=C/c2ccco2)SC1=S)Nc1ccccc1`, in that order: 1.95% (inactive) and -17.3%.
`O=C(COc1ccc(Cl)cc1)N1CCN(S(=O)(=O)c2ccc(Cl)cc2)CC1`: the inhibition under setting [1] was -16.2% (inactive) and the inhibition (mutant strain inhibition) was -6.77%.
For `Cc1ccc(-n2cc(CN(C)Cc3nccn3C)c(-c3cccc(C)c3)n2)cc1`, the inhibition is 78.8% (active) under setting [1] and 64.6% (mutant strain inhibition).
The matching figures for `COCCNc1nc2nonc2nc1N1CCCC1c1nccs1` (stereo not given): 17.4% (inactive) and 12.6%.
On to `Cc1ccc(N(CC(=O)Nc2cccc(N(C)S(C)(=O)=O)c2)S(C)(=O)=O)cc1`, for which the inhibition runs as follows: under setting [1], 0.56% (inactive); (mutant strain inhibition) -23%.
`N#CCSc1nn(-c2ccc(F)cc2)c(=S)s1`: the inhibition is, setting by setting: under setting [1], 4.11% (inactive); (mutant strain inhibition) -30.5%.
In the case of `Cc1nn(-c2ccccc2)c(Cl)c1C(=O)Nc1ccccc1`, the inhibition was 24.7% (inactive) under setting [1] and -5.62% (mutant strain inhibition).
For `O=C(CCN1c2ccccc2Sc2ccccc21)Nc1ccccc1`, in that order: 69.8% (active) and 43.4%.
Turning to `O=C(O)CCC(=O)NCc1ccc2[nH]c3c(c2c1)CCCC3`, the inhibition is 16.4% (inactive) under setting [1] and 10.2% (mutant strain inhibition).
As to `Cc1cccc(N=C2NN=C(c3c[nH]c4ccccc34)CS2)c1`, the inhibition runs as follows: under setting [1], 13.8% (inactive); (mutant strain inhibition) -10.5%.
Turning to `O=C1/C(=C/c2cccs2)CCC1C1CCCC1` (stereo not given), the inhibition was 9.28% (inactive) under setting [1] and 37.2% (mutant strain inhibition).
For the compound `Cc1cc(C)n2nc(SCC(=O)NC(=O)NCc3ccco3)nc2n1`, the inhibition was 8.54% (inactive) under setting [1] and 10.4% (mutant strain inhibition).
For `C/C(=N\NC(=S)NC1CCCCC1)c1ccc(C)o1`, in that order: 76.5% (active) and 64.5%.
Regarding `N#C/C(=C(\O)C(F)(F)F)c1nnc2n1CCCCC2`, the inhibition is 22% (inactive) under setting [1] and 13.5% (mutant strain inhibition).
With `COc1ccccc1CSc1ncc(-c2ccc([N+](=O)[O-])cc2)[nH]1`, the inhibition is, setting by setting: under setting [1], 63.4% (active); (mutant strain inhibition) 30.7%.
Turning to `O=C(N/N=C/c1ccc([N+](=O)[O-])cc1)c1c[nH]c2ccccc12`, the inhibition is -8.33% (inactive) under setting [1] and 14.7% (mutant strain inhibition).
`CN(C)S(=O)(=O)c1cccc(NC(=O)COC(=O)/C=C/c2cccs2)c1`: the inhibition is, setting by setting: under setting [1], 0.4% (inactive); (mutant strain inhibition) -0.76%.
Consider `CCC(C)(C)c1ccc(OCC(=O)N(C)C)c(C(C)(C)CC)c1`, for which the inhibition under setting [1] was 79.9% (active) and the inhibition (mutant strain inhibition) was 14.1%.
Take `Cc1cc(OCCOc2cccc3cccnc23)c(C)cc1Cl`: the inhibition is 14.6% (inactive) under setting [1] and 20.4% (mutant strain inhibition).
In the case of `Cc1cc(=O)oc(C)c1C(=O)NCc1ccc(F)cc1`, the inhibition was -0.25% (inactive) under setting [1] and 16.4% (mutant strain inhibition).
In the case of `CC(NCc1nc2ccccc2n1C)C12CC3CC(CC(C3)C1)C2` (stereo not given), the inhibition was 30.5% (inactive) under setting [1] and 16.6% (mutant strain inhibition).
For `O=C(c1ccccc1)c1ccc2nc(N3CCCCC3)c3nncn3c2c1`, in that order: 60.2% (active) and 50.8%.
For `Cc1cc(C(F)F)n2nc(C(=O)Nc3ccc(S(=O)(=O)NC45CC6CC(CC(C6)C4)C5)cc3)nc2n1`, in that order: -1.63% (inactive) and -19.6%.
For `CCOC(=O)c1cc2cc(-c3c(C(=O)OCC)oc4cc(O)cc(O)c4c3=O)ccc2o1`, in that order: -4.08% (inactive) and -39.7%.
For the compound `COC(=O)C1=C(C)N(c2ccc(Br)cc2)C(=O)/C1=C\c1ccco1`, the inhibition under setting [1] was 13.1% (inactive) and the inhibition (mutant strain inhibition) was determined as 8.54%.
In the case of `COc1c(F)c(F)c(C(=O)O)c(Nc2ccccc2C)c1F`, the inhibition under setting [1] is 74.2% (active) and the inhibition (mutant strain inhibition) was 15.4%.
Turning to `CCCCc1nc(NCc2ccccc2)c(C#N)c2c1CCCC2`, the inhibition under setting [1] is -9.79% (inactive) and the inhibition (mutant strain inhibition) was 2.15%.
With `CC(C)C(=O)NCc1cc(-c2ccc(Cl)cc2)no1`, the inhibition reads like this: under setting [1], 1.64% (inactive); (mutant strain inhibition) -1.57%.
The matching figures for `Cc1nnc(SC(C(=O)Nc2cc(Cl)cc(Cl)c2)c2ccccc2)[nH]c1=O` (stereo not given): 1.45% (inactive) and 9.8%.
For `OCCC#Cc1ccc(CN2CCN(Cc3ccsc3)C(CCO)C2)cc1` (stereo not given), in that order: 2.66% (inactive) and -0.56%.
Consider `COc1cc(/C=N/O)cc(Br)c1OCc1cccc(Cl)c1`, for which the inhibition under setting [1] is 91.4% (active) and the inhibition (mutant strain inhibition) stood at 76.3%.
For `Cc1cc(C)c(C#N)c(SCC(=O)Nc2ccccc2)n1`, in that order: 9.11% (inactive) and -9.66%.
Take `Cc1noc(C)c1CSCC(=O)Nc1nc2ccc(Oc3ccccc3)cc2s1`: the inhibition was 71.3% (active) under setting [1] and 34.8% (mutant strain inhibition).
The matching figures for `CCC(=O)N(Cc1cc2ccccc2[nH]c1=O)c1ccc(OC)cc1`: -16% (inactive) and 1.27%.
Consider `O=C(CC1C(=O)NCCN1Cc1ccc(-c2ccccc2)cc1)NCC1CCOCC1` (stereo not given), for which the inhibition is -14.8% (inactive) under setting [1] and -10.2% (mutant strain inhibition).
As for `C=CCn1c(CCc2ccc(OC(C)C)cc2)n[nH]c1=S`, the inhibition runs as follows: under setting [1], -7.58% (inactive); (mutant strain inhibition) -5.68%.
The matching figures for `O=[N+]([O-])c1ccccc1NCc1ccc(Cl)cc1`: 21.2% (inactive) and 13.9%.
Regarding `Cc1nc(N2CCOCC2)c2c(C)c(C(=O)Nc3ccc(C(F)(F)F)cc3)sc2n1`, the inhibition under setting [1] is 47.4% (inactive) and the inhibition (mutant strain inhibition) was -8.5%.
For `O=C(N/N=C/c1cc2c(cc1Br)OCO2)C1COc2ccccc2O1` (stereo not given), in that order: 29.9% (inactive) and 30%.
In the case of `O=S(=O)(c1ccc(-c2ccccc2)cc1)N1CCCC1`, the inhibition under setting [1] was -9.92% (inactive) and the inhibition (mutant strain inhibition) came to -14.9%.

A word on the inhibition: it is the drop in the measured response relative to a control, in per cent.
